Tau FP inhib: blocks human tau fibril formation measured by polarization | P10636 | AID 1468 | Potency, µM (series often up to 57.7 µM), inactives show at the highest dose activity, negative = inhibition, hits mostly inhibitors | K18 P301L tau heparin fibrillization, Alexa594 FP, 6 h | 0.39% of 280,000 active; further: nearly all actives have a fitted effect of over 55% in size
Target sequence (P10636 561-689 P618L limits assumed): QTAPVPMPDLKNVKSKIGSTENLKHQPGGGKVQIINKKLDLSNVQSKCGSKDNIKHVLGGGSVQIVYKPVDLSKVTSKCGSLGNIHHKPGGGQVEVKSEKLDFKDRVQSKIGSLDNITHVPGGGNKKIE
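Read-out: fluorescence polarization of Alexa 594-labeled tau (0.24 uM), 555 nm excitation, 632 nm emission. Mixtures held 15 uM unlabeled K18 P301L, compound and 20 uM heparin, pH 7 acetate buffer, incubated 6 hr at 37 C.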
Tau fluor cs: counter-screen for tau fibril formation inhibitors. tau K18 P301L Alexa594 fluorescence, heparin fibrillization. Potency, µM (series often up to 57.7 µM), for the others: at the highest dose activity change, negative = decrease. 0.93% of 280,000 active. AID 1463; further: nearly all actives have a fitted effect of over 55% in size
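Human K18 P301L tau (15 uM unlabeled plus 0.24 uM Alexa 594-labeled, final) in 100 mM sodium acetate pH 7 was mixed with compound and 20 uM heparin and incubated 6 hr at 37 C.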
Tau fibril ThT: tau fibrillization inhibition (ThT binding); P10636; recombinant tau K18 P301L (four-repeat tau fragment), heparin-induced fibrillization, ThT fluorescence; Potency, µM (series often up to 57.4 µM), for the others: at the top dose activity, negative = inhibition, usual class: inhibitors; 2.1% of 270,000 active; AID 1460; further: nearly all actives have a fitted effect of over 55% in size
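Heparin-induced fibrillization of the P301L-mutant K18 repeat-domain fragment of human tau was followed by ThT binding in quantitative high-throughput format.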
RORg inh: ROR gamma (mouse) transcription inhibition. 5.4% of 310,000 active. AID 2551. Potency, µM (doses to about 53.6 µM), for the others: at the highest dose activity change, negative = inhibition, hits mostly inhibitors. P51450. Drosophila S2 Gal4-RORgamma UAS-luciferase reporter, 20 h; further: nearly all actives have a fitted effect of over 60% in size
Target sequence (P51450 whole entry, looked up, the tested form may be a part): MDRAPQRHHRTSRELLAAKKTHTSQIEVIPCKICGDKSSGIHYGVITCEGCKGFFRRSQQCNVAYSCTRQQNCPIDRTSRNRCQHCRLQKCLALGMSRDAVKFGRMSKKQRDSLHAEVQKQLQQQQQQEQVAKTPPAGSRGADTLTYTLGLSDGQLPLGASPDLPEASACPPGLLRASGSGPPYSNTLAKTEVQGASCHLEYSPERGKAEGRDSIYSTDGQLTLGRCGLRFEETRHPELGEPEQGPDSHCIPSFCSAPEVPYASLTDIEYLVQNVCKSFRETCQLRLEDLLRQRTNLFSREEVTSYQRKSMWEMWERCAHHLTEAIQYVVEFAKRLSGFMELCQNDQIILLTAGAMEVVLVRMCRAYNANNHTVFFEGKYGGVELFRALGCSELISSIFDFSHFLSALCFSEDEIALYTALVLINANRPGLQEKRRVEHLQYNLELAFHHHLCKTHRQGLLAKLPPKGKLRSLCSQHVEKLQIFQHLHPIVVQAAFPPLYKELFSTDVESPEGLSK
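Schneider cells (Drosophila), stable Gal4 DBD–ROR gamma + UAS-luc; 1 hr cmpd preincubation; Cu2+ induction 700 uM final; 20 hr ambient; luminescence.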
VP16 counter: Gal4-VP16 reporter inhibition counter-screen. Drosophila S2 Gal4-VP16 UAS-luciferase, luminescence, 20 h. 3.5% of 310,000 active. Potency, µM (titrated, usually from 53.6 µM), without a hit: top-dose activity, negative = inhibition, most hits filed as inhibitors;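 further: Gal4-VP16 expression switched on by copper sulfate through the metallothionein promoter; nearly all actives have a fitted effect of over 50% in size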
* marks the source's active call; other numbers are inactive results; ? = inconclusive; · = no result given; [ ] = remark or other dose. The list is not random: actives were taken first. Their share in the collection is about 7.3%. The call rests on the fitted dose curve; in most records, active means well fitted curve in the direction sought with a large enough effect; inconclusive means small, poorly fitted or top-dose-only effect, or another doubt; inactive means no such curve, though single readings can be large; an effect the other way counts as inactive or inconclusive. On the % scale 0 is the no-effect control and ±100 the full control effect; potency means the concentration at half of the fitted maximal effect.

SMILES | Tau FP inhib | Tau fluor cs | Tau fibril ThT | RORg inh | VP16 counter
CC(C)NC(=O)c1ccccc1NC(=O)/C=C/c1cccc([N+](=O)[O-])c1 | -3% | -17% | -10% | ? | 7.9µM*
O=c1c2[nH]c3ccccc3c2ncn1C1CCCCC1 | 3% | -5% | -7% | 44% | -8%
O=C(Nc1ccc([N+](=O)[O-])cc1Cl)c1cc(Cl)ccc1O | 6% | ? | 7.1µM* | 1.3µM* | 1.3µM*
Cc1ccc(N=c2c([N+](=O)[O-])nn(-c3ccc4c(c3)OCCO4)n2O)cc1F | 8% | ? | ? | -28% | -26%
COc1ccc(N=C2C(=Nc3ccc(OC)cc3)N(c3ccccc3)C(=S)N2C(=O)c2ccc(Cl)cc2)cc1 | 4% | -26% | ? | 14µM* | ?
COc1ccc(-c2ccc(C(C)=O)cc2)cc1C1C2C=CCC(C)C2C(=O)N1Cc1ccccc1 (configuration not stated) | · | · | · | 14% | 5%
C=C1C=CS(=O)(=O)N(C(C)C(=O)OC)C1 (configuration not stated) | · | · | · | -16% | -4%
Cc1cccc(C)c1NC(=O)N1CCC(C(=O)c2ccc(F)cc2)CC1 | · | · | · | 41% | -15%
CC(=NCc1ccco1)c1c(C)[nH]n(-c2nc3ccccc3s2)c1=O | -5% | -1% | 6% | ? | ?
O=C(CC(=O)NCCc1ccccc1)NCCc1ccccc1 | · | · | · | 19% | 3%
CCC(/C=C1\Sc2ccc(OC)cc2N1CCO)=C\c1sc2ccc(OC)cc2[n+]1CCO | -13% | 0.4µM*[fluorescent] | 1.1µM* | 28% | ?
COC(=O)c1ccc(NC(=O)CCS(=O)(=O)c2ccc(Br)cc2)cc1 | -6% | -15% | -6% | 8% | 11µM*
Cc1cc(/C=C/c2ccc3cc(N(C)C)ccc3[n+]2C)c(C)n1-c1ccccc1 | -13% | · | · | 4.5µM* | -79%
O=C(Cc1ccc(Cl)cc1Cl)NCc1cccnc1 | · | · | · | -2% | -10%
O=S(=O)(C/C(=C/CO)S(=O)(=O)c1ccccc1)c1ccccc1 | ? | -14% | 3.5µM* | 4µM* | 4.5µM*
Cc1cc(C)c(NC(N)=S)c(C)c1 | 2% | -13% | -4% | ? | -25%
Cc1cccn2c(NCc3ccc4c(c3)OCO4)c(-c3ccc(O)cc3)nc12 | 11% | ? | ? | 27% | -7%
O=C(CN1CCOCC1)NNC(=S)Nc1ccccc1 | -4% | -8% | -12% | 29% | 1.3µM*
Cc1cccc(NC(=O)CSc2cn(CC(=O)N3CCCC3)c3ccccc23)c1C | -6% | -6% | ? | · | ·
O=C(N=Nc1c(O)[nH]c2ccccc12)c1cccc(S(=O)(=O)Nc2ccccc2Cl)c1 | -13% | -27% | ? | -13% | 8%
COC(=O)N1CCC2(CCCN(c3ccccn3)C2)CC1 | · | · | · | 1% | -6%
CC(C)[C@H](NC(=O)[C@@H]1Cc2c([nH]c3ccccc23)C2c3ccccc3C(=O)N21)C(=O)N1CCC[C@@H]1C(=O)O (some centres not stated) | · | · | · | 0% | -8%
COc1ccc(NC(=O)Nc2cccs2)cc1Cl | ? | 10µM*[quencher] | ? | 4% | -11%
COc1cc(C2Nc3cccc4cccc(c34)N2)ccc1O | · | · | · | ? | -20%
CC(O)[C@@H]1NC(=O)[C@H](CCCN)NC(=O)[C@@H](Cc2c[nH]c3ccccc23)NC(=O)[C@H](Cc2ccc(O)cc2)NC(=O)[C@@H](NC(=O)[C@H](N)Cc2ccccc2)CSSC(C)(C)C(C(=O)N[C@H](C(N)=O)[C@@H](C)O)NC1=O (some centres not stated) | · | · | · | -1% | -1%
SMILES | Tau FP inhib | Tau fluor cs | Tau fibril ThT | RORg inh | VP16 counter
CCOc1ccc2c(c1)C(=O)c1cc(OCC(=O)O)ccc1-2 | -6% | -27% | 11µM* | 17% | -19%
O=C(c1ccc(CSc2nc3ccncc3n2Cc2ccccc2F)cc1)N1CCCCCC1 | 4% | 1% | 3% | · | ·
O=C(c1cc(COc2ccc3ncccc3c2)on1)N1CCC[C@H]1CO | · | · | · | ? | 5µM*
CCC(=O)OCCNc1cc(Sc2nc3ccccc3s2)c2nonc2c1[N+](=O)[O-] | -12% | ? | 7.9µM* | -37% | 4.5µM*
COc1ccccc1/C=N/NC(=O)c1ccc(NC(=O)c2cccc([N+](=O)[O-])c2)cc1 | 13% | -24% | ? | 30% | 0%
CC(C)[C@H](NC(=O)[C@@H]1Cc2ccccc2CN1C(=O)OC(C)(C)C)C(=O)NCC1CCC(C(=O)O)CC1 (some centres not stated) | -2% | 4% | 1% | 19% | 7%
COc1cc(CNCCc2ccc(F)cc2)ccc1OCc1ccc(Cl)nc1 | 2% | -15% | -13% | 2.2µM* | -25%
Cc1ccc2nc(NC(=O)c3cc(=O)c4cc(C)c(C)cc4o3)sc2c1 | -8% | -10% | ? | · | ·
COc1ccc(Cn2c(CO)cnc2SCc2ccc(F)cc2)cc1 | -5% | -5% | -5% | · | ·
CCOc1ccc(/C=N/NC(=O)Nc2ccccc2)cc1 | 6% | 10% | 6% | -8% | 0%
COc1ccc(C(=O)c2oc3ccc(OC)cc3c2N)cc1 | 8% | 14µM*[quencher] | 11µM* | ? | -1%
Cc1cc(SCC(=O)c2ccc(O)c(O)c2)n2nc(C)c(-c3ccccc3)c2n1 | -4% | 11µM*[quencher] | ? | -23% | -27%
CCN(CC)c1cc2c(cc1F)c(=O)c(S(=O)(=O)c1ccc(OC)cc1)cn2Cc1ccccc1 | -7% | -16% | -14% | · | ·
COc1cc(C2/C(=C(/O)c3ccccc3)C(=O)C(=O)N2c2ccccn2)ccc1O (configuration not stated) | -3% | -6% | -10% | 2% | 0%
CSc1cccc(NC(=S)Nc2cc(C)ccc2C)c1 | -5% | -21% | -1% | 11µM* | ?
CC(C)c1ccc(-n2cccc2/C=C2/C(=N)N3C=CSC3=NC2=O)cc1 | 3% | -26% | ? | 7.1µM* | 16µM*
COc1cccc(N(C(=O)CCl)C(C(=O)NCCc2ccccc2)c2cccs2)c1 (configuration not stated) | 12% | -15% | -14% | 13µM* | -18%
Cc1cccc(N=Nc2c(C)c(C#N)c(O)[nH]c2=O)c1 | 2% | -20% | 1.1µM* | 19% | -6%
CCCCCCCC(=O)N/N=C/c1ccc([N+](=O)[O-])o1 | 12% | -23% | ? | -22% | ?
O=C(/C=C/c1ccco1)NC(=S)Nc1cccc([N+](=O)[O-])c1 | 10% | 0% | 1% | ? | ?
Cc1ccc(C(=O)Nc2ccc3nc(C)sc3c2)s1 | -14% | -19% | 0% | ? | 16%
COc1ccc(/C=N/Nc2cc(C)nc3ccc(Br)cc23)cc1 | · | · | · | 13µM* | ?
CN1CCN(C(=S)NC(=O)/C=C/c2ccccc2Cl)CC1 | 1% | -9% | ? | 2.5µM* | ?
CCN(CC)c1ccc2cc(-c3nc4ccccc4[nH]3)c(=O)oc2c1 | -3% | -13% | ? | 2.8µM* | -7%[0.365 µM]
CCc1cc(SC#N)cc(C)c1N | ? | -24% | 14µM* | -10% | -13%
NC(=S)n1[nH]c(-c2ccccc2)c(N=Nc2ccccc2C(=O)N2CCOCC2)c1=O | 8% | -1% | ? | 2µM* | -14%
